Out of some 340,000 compounds screened, about 280 (0.082%) were called active.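 The calls were made as follows: active = percent activation above the mean of all tested compounds plus 3 SD (cut at about 19% in these data); inactive = the rest.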 The entries come from a sample that favours actives as a whole.

The experiment addresses cAMP-dependent protein kinase type I-alpha regulatory subunit (Bos taurus) + cAMP-dependent protein kinase catalytic subunit beta (Mus musculus) (UniProt P00514+P68181). Description: activators of PKA-R1A holoenzyme, primary screen, biochemical, fluorescence polarization, Cy5-IP20, bovine R1A, mouse PKAc (AID 504707).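 Also: higher means more PKAc released from R1A so a rise in polarization.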 Particulars: PKA-R1A dissociation, at 11.4 µM, active compounds read high, scaled: DMSO 0%, 113 µM cGMP 100%.
With `COCCn1c(SCC(=O)Nc2ccc(F)cc2F)nc2c(c1=O)SCC2`, the activation is -3.58% (inactive). The same measure for `Cc1noc(C)c1S(=O)(=O)N(C)C[C@H]1OCCCC[C@@H](C)Oc2ccc(NC(=O)CCCN(C)C)cc2C(=O)N([C@H](C)CO)C[C@@H]1C`: -9.82% (inactive); for `C[C@@H]1CN([C@@H](C)CO)S(=O)(=O)c2ccc(-c3ccc(C(=O)N(C)C)cc3)cc2O[C@@H]1CN(C)Cc1ccccc1C(=O)O`: -3.75% (inactive); for `COc1ccc(S(=O)(=O)N(C)C[C@H]2OCc3cnnn3CCCC(=O)N([C@H](C)CO)C[C@H]2C)cc1`: 9.03% (inactive). On to `CCOc1ccc(NC(=O)CN(C)C(=O)Cn2c(=O)cnc3ccccc32)cc1OCC`, for which the activation is -7.12% (inactive). Then `O=[N+]([O-])c1ccc(C(S(=O)(=O)Cc2ccccc2)S(=O)(=O)Cc2ccccc2)cc1`, with 4.44% (inactive); and `COc1ccc(Cl)cc1NC(=O)CN(C)C(=O)c1cn(-c2ccccc2)nc1-c1cccs1`, with -7.71% (inactive); and `CCN(c1ccc(NC(=O)COC(=O)CCc2nc3ccccc3n2-c2ccccc2)cc1)C(C)C`, with -8.81% (inactive). The same measure for `CN(C)C(CNC(=O)c1cccc(S(=O)(=O)N2CCc3ccccc3C2)c1)c1ccccc1` (centres undefined): -0.91% (inactive); for `CCS(=O)(=O)N1Cc2ccccc2CC1C(=O)Nc1nc2ccc(F)cc2s1` (centres undefined): 5.39% (inactive); for `CC(C)N(C(=O)CSc1nnc(NC2CC2)s1)c1ccccc1`: -3.79% (inactive). The same measure for `CCCC(=O)Nc1ncnc2c1ncn2[C@@H]1O[C@@H]2OP(=O)(O)OC[C@H]2[C@H]1OC(=O)CCC`: 49.2% (active); for `CC(=O)N1CCc2cc(S(=O)(=O)NC3CCCCC3)ccc21`: 5.76% (inactive).

Regarding `O=C(Nc1ccc(Cl)cn1)c1ccccc1-c1ccccc1`, the activation is -2.35% (inactive). The same measure for `COc1ccc(C(CNC(=O)CSc2ccccc2)N2CCOCC2)cc1` (centres undefined): -7.96% (inactive); for `CCCn1c(N)c(C(=O)CSc2nnc(Cc3cccs3)n2C2CC2)c(=O)[nH]c1=O`: 9.54% (inactive). Then `C#Cc1cc(N2CCN(C(=O)c3ccoc3)CC2)n2nc(-c3cccc(Cl)c3)cc2n1`, with -0.28% (inactive). Then `COc1ccccc1N1CC(C(=O)Nc2nnc(SCC(=O)NC(C)C)s2)CC1=O` (centres undefined), with 24.3% (active). Turning to `COc1ccc2c(c1)CCCO[C@]21O[C@H](CCO)C[C@H](O)[C@H]1O`, the activation is -17.7% (inactive). On to `CCCCCC(=O)N1C[C@H](O)[C@@H](n2cc(COC(=O)c3ccccc3)nn2)C[C@@H]1c1ccc(C)cc1`, for which the activation is 1.28% (inactive). The same measure for `COc1cccc(NC(=O)CN(C)C(=O)c2cc(Cl)nc3ccccc23)c1`: 9.02% (inactive); for `Cc1ccc2nc3c(cc(C(=O)NCCc4ccccc4)c(=N)n3CC3CCCO3)c(=O)n2c1` (centres undefined): 20.5% (active); for `O=C(OCc1ccccc1)N1CCC2CC1c1ccc(-c3ccc4c(c3)OCO4)cc12` (centres undefined): -1.02% (inactive). The same measure for `c1ccc2c(c1)nnn2-c1ccncc1`: -12.8% (inactive).
